Entries with a potency or affinity are not part of this list. Active and inactive are the calls of the source.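 The calls were made as follows: active = signal drop whose fitted half-maximal potency is at most twice the top valid dose tested; inconclusive = flat curve inhibiting 30 to 70 percent, or a poor fit; inactive = the rest.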

For 17 compounds, outcome results are on record in PubChem BioAssay AID743320 (Broad Institute, 2014).

For this assay, the target named is Endoplasmic reticulum aminopeptidase 2 (Homo sapiens) (UniProt Q6P179). Put plainly: ERAP2 aminopeptidase inhibitors, dose response, selectivity assay for selective ERAP1 modulator project, biochemical, fluorescence plate reader, cherry-picked, set 2 (AID 743320). The note with it: recombinant ERAP2, Arg-AMC fluorescence, 1 h; series mostly up to 11 µM.
Endoplasmic reticulum aminopeptidase 2 (Homo sapiens), sequence (Q6P179 whole entry, looked up): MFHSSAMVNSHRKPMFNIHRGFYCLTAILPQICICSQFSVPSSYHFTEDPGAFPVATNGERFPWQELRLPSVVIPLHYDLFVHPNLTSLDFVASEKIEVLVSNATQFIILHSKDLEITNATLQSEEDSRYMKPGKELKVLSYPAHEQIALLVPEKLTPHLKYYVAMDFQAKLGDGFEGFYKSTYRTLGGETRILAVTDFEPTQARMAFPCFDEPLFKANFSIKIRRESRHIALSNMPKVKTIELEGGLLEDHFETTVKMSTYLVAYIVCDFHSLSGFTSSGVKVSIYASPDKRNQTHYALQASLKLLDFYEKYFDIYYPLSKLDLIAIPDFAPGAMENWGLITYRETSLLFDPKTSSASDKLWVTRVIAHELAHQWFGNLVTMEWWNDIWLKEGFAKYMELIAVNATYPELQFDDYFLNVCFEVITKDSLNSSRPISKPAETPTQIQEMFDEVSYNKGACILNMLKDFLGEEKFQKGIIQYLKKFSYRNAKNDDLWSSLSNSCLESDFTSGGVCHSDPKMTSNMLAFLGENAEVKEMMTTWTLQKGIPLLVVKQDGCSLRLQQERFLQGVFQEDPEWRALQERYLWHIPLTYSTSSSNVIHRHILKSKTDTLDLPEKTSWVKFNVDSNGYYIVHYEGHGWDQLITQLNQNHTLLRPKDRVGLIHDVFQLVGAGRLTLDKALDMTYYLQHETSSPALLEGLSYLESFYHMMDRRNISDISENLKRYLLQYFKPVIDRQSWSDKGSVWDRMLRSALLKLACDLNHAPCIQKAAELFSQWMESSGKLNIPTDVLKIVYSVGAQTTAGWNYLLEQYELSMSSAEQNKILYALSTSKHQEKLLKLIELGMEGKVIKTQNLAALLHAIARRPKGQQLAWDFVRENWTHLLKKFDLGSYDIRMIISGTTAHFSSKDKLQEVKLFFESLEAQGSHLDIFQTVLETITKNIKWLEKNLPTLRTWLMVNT
On to `C[C@@H]1CCCCO[C@H](CN(C)C)[C@H](C)CN([C@H](C)CO)C(=O)c2cc(NS(=O)(=O)c3ccc(Cl)cc3)ccc2O1`, for which the result was inactive.

On to `Cc1noc(C)c1S(=O)(=O)Nc1ccc2c(c1)C(=O)N([C@H](C)CO)C[C@@H](C)[C@@H](CN(C)CC1CCCCC1)OCCCC[C@@H](C)O2`, for which the outcome was inactive. In the case of `C[C@H]1CN([C@@H](C)CO)C(=O)c2cccc(NC(=O)Nc3ccc(C(F)(F)F)cc3)c2O[C@@H]1CN(C)C`, the outcome was inactive. `O=C(O)c1ccccc1NS(=O)(=O)c1cccc(-n2sc3ccccc3c2=O)c1`: the result was inactive.

For the compound `N#Cc1c(N)n(CCNC(=O)c2ccccc2)c2nc3ccccc3nc12`, the outcome was inactive.

On to `COc1ccc(C(=O)O)cc1S(=O)(=O)Nc1cc(C(F)(F)F)ccc1N1CCCCC1`, for which the result was inactive. For the compound `COc1ccc(NC(=O)Nc2ccc3c(c2)C(=O)N([C@H](C)CO)C[C@@H](C)[C@H](CN(C)Cc2ccc(C(=O)O)cc2)OCCCC[C@@H](C)O3)cc1`, the result was inactive.

For `COc1ccc2c3c([nH]c2c1)[C@H](CO)N(Cc1cc(F)ccc1F)CC31CN(C)C1`, the result was inactive. Regarding `COc1ccc(NC(=O)Nc2cccc3c2O[C@H](CN(C)Cc2ccc(C(=O)O)cc2)[C@H](C)CN([C@H](C)CO)C3=O)cc1`, the outcome was inactive.

As for `C[C@@H]1CCCCO[C@@H](CN(C)CC2CCCCC2)[C@H](C)CN([C@@H](C)CO)C(=O)c2cc(NC(=O)Nc3ccccc3)ccc2O1`, the outcome was inactive. In the case of `C[C@@H]1CCCCO[C@@H](CN(C)Cc2ccc3c(c2)OCO3)[C@@H](C)CN([C@@H](C)CO)C(=O)c2cc(NS(=O)(=O)c3ccccc3)ccc2O1`, the result was inactive. Consider `COc1cc2cc(C(=O)N3CCN(Cc4ccc5c(c4)OCO5)CC3)c(=O)oc2cc1OC`, for which the outcome was inactive. In the case of `COc1ccc(CN(C)C[C@@H]2OCCCC[C@@H](C)Oc3ccc(NS(=O)(=O)c4cccs4)cc3C(=O)N([C@H](C)CO)C[C@@H]2C)cc1` it was “inactive”. With `Cc1cc(=O)oc2c(CN3CCN(C)CC3)c(O)c(Cl)cc12`, the outcome was inactive. To `CCCNC(=O)C[C@@H]1CC[C@@H]2[C@H](COC[C@H](O)CN2C(=O)Nc2cccc(Cl)c2)O1` belongs “inactive”; to `Cc1ccc(S(=O)(=O)Nc2ccc3c(c2)C(=O)N([C@@H](C)CO)C[C@H](C)[C@H](CN(C)C)OCCCC[C@@H](C)O3)cc1`, “inactive”.

In the case of `Cc1noc(C)c1S(=O)(=O)N(C)C[C@@H]1OCCCC[C@@H](C)Oc2ccc(NS(=O)(=O)c3cccs3)cc2C(=O)N([C@@H](C)CO)C[C@@H]1C`, the result was inactive.
